The list is not random: actives were taken first. Their share in the collection is about 6.6%.
RGS4 inhibitor – human RGS4 inhibition; Transcreener GDP fluorescence polarization, RGS4-accelerated GTP hydrolysis; Potency, µM (top dose mostly 114 µM), without a hit: at the top dose activity change, negative = inhibition, most hits filed as inhibitors; 0.039% of 390,000 active; note: % is set by controls: 0 for no effect and ±100 for the full control effect; nearly all actives have a fitted effect of over 75% in size
Target sequence (P49798 whole entry, looked up): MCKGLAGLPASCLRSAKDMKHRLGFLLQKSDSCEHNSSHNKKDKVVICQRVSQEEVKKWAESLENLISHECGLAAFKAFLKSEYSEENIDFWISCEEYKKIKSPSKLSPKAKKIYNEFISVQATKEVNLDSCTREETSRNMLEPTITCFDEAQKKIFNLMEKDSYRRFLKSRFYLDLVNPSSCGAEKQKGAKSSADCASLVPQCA
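MLSMR compounds (23 nl, pin-transferred) preincubated 10 min at room temperature with a 500nM (2x) first reagent, then RGS4 at 900nM (2x) plus Transcreener GDP mix added; fluorescence polarization (620/688 nm) read before and after 90 min at 30 °C.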
MCF10A rereplic – induces DNA re-replication in MCF 10a normal breast cells; Potency, µM (doses to about 46.1 µM), inactives show top-dose activity, positive = re-replication, actives largely listed as activators; MCF 10A DNA re-replication, Hoechst nuclear intensity, 48 h; 2.9% of 350,000 active; note: % of control where 0% means no effect; nearly all actives have a fitted effect of over 50% in size
KB-3-1 cytotox – KB-3-1 parental cell cytotoxicity | KB-3-1 viability, CellTiter-Glo ATP luminescence, 72 h | 1.4% of 400,000 active | AID 1347075 | Potency, µM (titrated, usually from 46.1 µM), most hits filed as cytotoxic; note: % is set by controls: 0 for no effect and ±100 for the full control effect; nearly all actives have a fitted effect of over 60% in size
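Using CellTiter-Glo luminescence, growth of non-resistant KB-3-1 adenocarcinoma cells is assessed 72 h after pin-tool compound addition at 37 °C. Normalized responses across the concentration series yield fitted curves.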
SW480 rerep – induces DNA re-replication in SW480 colon adenocarcinoma cells. Potency, µM (top dose mostly 46.1 µM), for inactives: top-dose re-replication activation, hits mostly activators. SW480 DNA re-replication, Hoechst DNA content imaging, 48 h. 1.8% of 340,000 active. AID 624297; note: % of control where 0% means no effect; nearly all actives have a fitted effect of over 55% in size
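Quantitative HTS format with DMSO vehicle controls; 48 hr drug incubation at 37 C, then 40 min Hoechst staining and scanning imager measurement at 405 nm excitation.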
KB-V1 MDR tox – KB-V1 MDR subline cytotoxicity. KB-V1 MDR cells viability, CellTiter-Glo, 72 h. Potency, µM (doses to about 46.1 µM), hits mostly cytotoxic. 3.4% of 400,000 active. AID 1347076; note: % is set by controls: 0 for no effect and ±100 for the full control effect; nearly all actives have a fitted effect of over 60% in size
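In this primary screen, KB-V1 cells overexpressing P-gp are incubated with library compounds (lowest to highest concentration) for 72 h at 37 degrees C before a luminescent ATP viability read.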
PTAP TSG101 blk – blocks PTAP/TSG101 interaction to inhibit HIV-1 budding | Fluorescence polarization, FITC-PTAP peptide / Tsg101 binding | 340,000 tested, under 10 active | AID 493005 | Potency, µM (titrated, usually from 115 µM), inactives show at the top dose activity change, negative = inhibition, hits mostly inhibitors | Q99816; active = well fitted inhibition curve with a large enough effect in the main read-out, with a control signal flat, not every such curve was filed as active; inconclusive = small, poorly fitted or top-dose-only effect, or effect the other way, or a change in a side signal; inactive = no such curve, though single readings can be large or run the other way; note: % of control where 0% means no effect
Target sequence (Q99816 whole entry, looked up): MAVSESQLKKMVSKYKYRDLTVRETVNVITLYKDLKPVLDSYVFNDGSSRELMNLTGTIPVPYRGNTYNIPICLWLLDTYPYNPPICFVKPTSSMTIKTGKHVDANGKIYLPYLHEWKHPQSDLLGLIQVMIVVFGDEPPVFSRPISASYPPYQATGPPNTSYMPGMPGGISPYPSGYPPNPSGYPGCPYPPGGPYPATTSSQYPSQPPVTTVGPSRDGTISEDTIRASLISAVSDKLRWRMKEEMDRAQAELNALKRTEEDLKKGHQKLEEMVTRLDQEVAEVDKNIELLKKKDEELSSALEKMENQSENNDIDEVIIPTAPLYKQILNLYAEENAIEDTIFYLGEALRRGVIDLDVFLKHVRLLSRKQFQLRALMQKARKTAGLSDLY
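Fluorescence polarization binding of Tsg101 binding domain (10 uM final) to FITC-labeled PTAP peptide (50 nM final) in HEPES pH 7.5 buffer with NaCl, Tween 20, EDTA, TCEP. Compounds added before peptide; binding 20 min at RT.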
Starred values were filed as active, the others as inactive; i = inactive; ? = inconclusive; . = no result shown; [ ] = another dose, or the depositor's remark. Unless noted, calls come from the whole dose curve; as a rule, active = well fitted curve in the direction sought with a large enough effect; inconclusive = small, poorly fitted or top-dose-only effect, or another doubt; inactive = no such curve, though single readings can be large; an effect the other way counts as inactive or inconclusive. Potency is the fitted concentration of half-maximal effect.

SMILES	RGS4 inhibitor	MCF10A rereplic	KB-3-1 cytotox	SW480 rerep	KB-V1 MDR tox	PTAP TSG101 blk
CCc1ccc(-n2nc3cc(C)c(NC(=O)c4cc(Cl)ccc4OC)cc3n2)cc1	15.0%	.	i	.	i	.
Cc1ccc(CNCC(O)(c2ccccc2)c2ccc(F)cc2)cc1 (configuration not stated)	-14.4%	21.1%	i	4.4%	18.4µM*	-2.0%
Nc1ccc(N2CCN(c3cccc(Cl)c3)CC2)cc1	-42.2%	15.1%	?	17.3%	20.6µM*	0.4%
COc1ccc(C(=O)Nc2nc3ccccc3s2)c(OC)c1	-44.0%[56.9 µM]	?	7.31µM*	?	6.51µM*	-1.2%
COc1ccc(C(C)NC(=O)c2ccc([N+](=O)[O-])cc2)cc1OC (configuration not stated)	8.4%	8.4%	i	-39.8%	20.6µM*	-2.9%
COc1ccc2c(c1)C(=O)N1[C@H]3c4cc(C)ccc4OC[C@@H]3[C@H](c3ccccc3)[C@]1(C)C(=O)N2	27.1%	14.6µM*	?	?	?	-6.0%
CCOC(=O)/C=C/c1ccc2c(c1)S(=O)(=O)N(C1CCCC1)[C@H]2CC(=O)OCC	.	.	i	.	?	.
Cc1ccccc1C(=O)Nc1ccccc1-c1nnn(CC(=O)Nc2ccc3c(c2)OCCO3)n1	35.0%	23.1µM*	?	13.6%	3.66µM*	-2.6%
CCCn1c(=O)c(C(=O)Nc2ccccc2C)c(O)c2ccccc21	11.3%	?	i	-0.4%	20.6µM*	2.4%
Cc1ccc(C(Nc2ccccn2)c2ccc3cccnc3c2O)cc1 (configuration not stated)	?	.	?	.	i	.
COc1ccc(-c2cc(C(=O)NN)[nH]n2)cc1OC	13.9%	?	i	?	i	0.4%
COc1ccc(-n2c(=O)c3c4c(sc3n(Cc3cc(=O)n5c(C)cccc5n3)c2=O)CCC4)c(OC)c1	-49.8%	.	i	.	i	.
CCc1ccc(S(=O)(=O)c2nnn3c2nc(Nc2ccc(F)cc2)c2cc(Cl)ccc23)cc1	13.9%	.	i	.	i	.
COc1ccc(Cn2cc3c(-c4ccc(F)cc4)nnc-3c3cc(OC)c(OC)cc32)cc1	-3.1%	?	?	?	i	?
CC(=O)Oc1c(Br)cc(N(C(C)=O)S(=O)(=O)c2ccccc2)c2ccccc12	-30.1%	16.4µM*	?	?	?	-2.4%
O=C(Cc1ccccc1)Nc1nnc(-c2ccncc2)s1	.	.	i	.	i	.
Nc1nc2ccc(Cl)cc2cc1C(=O)NCCc1ccc(Cl)cc1Cl	.	.	i	.	?	.
OC(CNC1CCCCC1)COCCOc1ccc(Br)cc1 (configuration not stated)	14.9%	16.4µM*	i	?	23.1µM*	-1.1%
COc1ccc(OC)c(NC(=O)CCCOc2cc(=O)n(C)c3ccccc23)c1	-4.3%	.	i	.	i	.
CCOc1ccccc1NC(=O)NCCn1c(=O)oc2ccc(C)cc21	-5.4%	.	i	.	i	.
CCCCCOC(=O)Nc1ccc(S(=O)(=O)Nc2cccc([N+](=O)[O-])c2)cc1	9.8%	?	i	-0.1%	i	-9.2%
COc1ccc(CCN(Cc2nc3ccccc3c(=O)[nH]2)C(=O)c2ccco2)cc1	1.8%	9.8%	i	16.7%	20.6µM*	-4.1%
CCC(CC)C(=O)N(CCc1ccc(OC)cc1)Cc1nc2ccccc2c(=O)[nH]1	-13.8%	23.1µM*	i	20.6µM*	?	-3.5%
CCN(CC)C(=O)c1sc2c(c1C)c(=O)n(-c1ccccc1)c(=O)n2CC(=O)N(CC)c1cccc(C)c1	11.7%	.	i	.	i	.
CCc1nnc(NC(=O)CSc2nccn2-c2ccc(OC)cc2)s1	-11.7%	.	.	.	.	.
SMILES	RGS4 inhibitor	MCF10A rereplic	KB-3-1 cytotox	SW480 rerep	KB-V1 MDR tox	PTAP TSG101 blk
CCc1ccc(-n2nc(CO)c(C(=O)NCCc3ccccc3)n2)cc1	2.4%	.	.	.	.	.
COc1cc(S(=O)(=O)N2CCCC3(CCCCC3)C2)ccc1-n1cnnn1	8.2%	-4.1%	i	-4.3%	20.6µM*	-3.3%
CCN(CC)S(=O)(=O)c1ccc(NC(=O)Nc2cccc(C(F)(F)F)c2)cc1	-13.9%	?	9.2µM*	28.4%	13µM*	-0.9%
CC(=O)c1nc(N2CCN(S(=O)(=O)c3ccc(C)cc3)CC2)c2ccccc2n1	29.5%	.	.	.	.	.
COc1ccc(C(C)NC(=O)c2ccccc2Cl)cc1OC (configuration not stated)	-18.2%	-5.5%	i	-85.3%	?	-2.0%
CN(CC#CC1(O)c2ccccc2-c2ccccc21)Cc1ccccc1	-9.0%	-2.8%	i	-6.0%	8.2µM*	-2.1%
COc1cccc(/C=C2\SC(=S)N(CC(=O)N(C)C3CCS(=O)(=O)C3)C2=O)c1 (configuration not stated)	-22.0%	?	i	?	i	-2.3%
COc1ccccc1C(=O)Nc1ccc(C(=O)/C=C/c2cccs2)cc1	-45.3%	?	i	?	23.1µM*	-1.0%
N#Cc1cc2c(=O)n3ccccc3nc2n(-c2nnc(SCc3ccccc3Cl)s2)c1=O	-10.7%	.	i	.	i	.
Cc1ccc(N=C2NC(=O)/C(=C/c3cccnc3)S2)c(C)c1	-8.3%	?	i	-2.6%	i	-0.3%
CCOC(=O)N1CCN(C(=O)/C(=C/c2ccc(Br)cc2)NC(=O)c2ccc(OC)cc2)CC1	-22.0%	2.6%	i	-4.5%	18.4µM*	-0.9%
Cc1ccc(N(C)S(=O)(=O)c2ccc(-c3cc(C)no3)s2)cc1	-12.4%	9.2µM*	i	?	?	0.3%
COc1cc(CN(C(=O)Nc2cccc(Cl)c2)c2ccccn2)cc(OC)c1OC	17.2%	.	i	.	i	.
Nc1nc2ccc(Cl)cc2cc1C(=O)NCCc1c[nH]c2ccccc12	.	.	9.2µM*	.	i	.
O=C(O)c1ccc(N/N=C/c2ccc(-c3ccc(Br)cc3)o2)cc1	-48.3%	?	i	20.6µM*	i	0.0%
N[C@@H](CSCCCO)C(=O)O	.	7.8%	.	0.5%	.	.
COc1ccc2c(c1)[C@H]1[C@H](CO2)[C@H](c2ccccc2)[C@]2(C)C(=O)Nc3ccc(F)cc3C(=O)N12	-17.7%	?	?	?	?	.

Source: PubChem BioAssay (National Center for Advancing Translational Sciences (NCATS))
